Shown are actives, neighbours in structure and some others; about 4.4% of the full set was active somewhere.
PfHsp90 set2: growth inhibition of PfHsp90-expressing yeast, primary screen, antimalarial PfHsp90 inhibitor project, S. cerevisiae, BacTiter-Glo luminescence, single point, set 2 | BacTiter-Glo ATP, 48 h; yeast lacking PDR1 and PDR3 efflux regulators | inhibition, % at 9.4 µM | actives 0.32% (n = 310,000) | AID 504621, 2011;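 active = every replicate shows inhibition above about 80%, whatever the replicate mean, limit read from the data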;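 also: 0% = DMSO neutral controls and 100% = 20 µM radicicol positive controls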
tim10-1 inh: growth inhibitors of tim10-1 mutant yeast, primary screen, luminescence, uHTS. S. cerevisiae tim10-1 ts strain growth, BacTiter-Glo, 24 h. inhibition, % at 20 µM. actives 2.2% (n = 330,000). AID 463190, 2010;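 active = inhibition of at least 40%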;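 also: mutant grown at 25 °C; 0% = DMSO wells with yeast and 100% = wells holding no yeast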
Mot1-301 SUMO: yeast Mot1-301 growth rescue at high temperature, primary screen, SUMOylation pathway inhibitor project, S. cerevisiae, ATP luminescence, 38.5C. growth rescue, % at 18.8 µM. S. cerevisiae Mot1-301 growth rescue; percent above DMSO median, 100 means doubled. actives 1% (n = 320,000). AID 2716, 2010;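 active = every valid replicate shows activation above 250% relative to neutral control wells; inactive = the rest, any valid replicate at or below 250%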;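 also: OY570 slx delta 5 strain wells were the positive control but not used for scaling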
tim23-1 inh: growth inhibitors of tim23-1 mutant yeast, primary screen, luminescence, uHTS; S. cerevisiae tim23-1 growth, BacTiter-Glo luminescence, 24 h; inhibition, % at 20 µM; actives 1.3% (n = 330,000); AID 463212, 2010;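 active = growth inhibition of the mutant yeast at or above 50%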;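 also: temperature-sensitive mutant grown at 25 °C; plate controls were DMSO-treated mutant yeast for no effect and medium wells lacking yeast for full effect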
TIM10 inh: growth inhibitors of isogenic TIM10 control yeast, primary screen, counter-screen for tim10-1 yeast inhibitor project, luminescence, uHTS; S. cerevisiae TIM10 strain growth, BacTiter-Glo luminescence, 24 h; inhibition, % at 10 µM; actives 1.4% (n = 330,000); AID 463195, 2010;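 active = inhibition of 40% or more at the single tested concentration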;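 also: wild-type TIM10 isogenic control strain grown at permissive 25 °C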
Mot1 SUMO dose: growth restoration of Mot1-301 yeast on galactose, dose response, SUMO pathway inhibitor project, whole organism, S. cerevisiae, ATP luminescence, cherry-picked samples; 2,300 tested, under 10 active; shares compounds with Mot1-301 SUMO; growth activity, percent, % at 42 µM; S. cerevisiae Mot1-301 galactose growth, 24 h; -100 = growth of slx-deleted rescue strain;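 active = Signal drops as the depositor expects, and the fitted half-maximal dose is no more than ten times the top valid tested dose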;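 also: more negative values mean stronger growth rescue toward the control strain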
The depositor's hits bear a star; . = no result given; + = active, no number.

SMILES | PfHsp90 set2 | tim10-1 inh | Mot1-301 SUMO | tim23-1 inh | TIM10 inh | Mot1 SUMO dose
CC(=O)Nc1cccc(NC(=O)C(=O)NCC(c2ccco2)N2CCc3ccccc32)c1 (centres undefined) | 15 | 2 | 4 | 8 | 3 | .
Cc1c(NC(=O)c2cc(-c3ccccc3O)on2)c(=O)n(-c2ccccc2)n1C | -4 | -12 | 441* | -15 | -17 | 0
CCN(CC)S(=O)(=O)c1cc(NC(=O)COC(=O)CCc2nc3ccccc3s2)ccc1C | 9 | 34 | 363* | 23 | 12 | 0
CC(C)(C)c1ccc(-c2nnc3sc(-c4ccncc4)nn23)cc1 | -27 | 35 | -4 | 37 | 22 | .
CCNC(=O)/C(C#N)=C/c1c(N2CCCCCC2)nc2ccccn2c1=O | -12 | 18 | 748* | 30 | -6 | 0
CC(=O)c1ccc(OCCCCCCCOc2ccc(C(C)=O)cc2)cc1 | 3 | -7 | 8 | -3 | 3 | .
Cc1cccc2nc(COc3ccc4ccccc4c3Br)cn12 | -27 | 29 | 728* | 36 | 17 | -1
COc1ccc(C(=O)n2cc(C(=O)c3cc(C)ccc3O)cn2)cc1OC | 13 | 20 | 106 | 48 | 26 | .
Cc1ccc(C(=O)O/N=C2/CC3CCC2(C)[C@@]3(C)CBr)cc1 (some centres undefined) | -4 | 37 | 2 | 44 | 8 | .
CC(C)C(=O)NNc1ccc(C(F)(F)F)cn1 | 1 | 4 | 586* | -12 | -2 | 0
Cn1c(CN2CCOCC2)nnc1SCC(N)=O | 43 | 3 | 538* | 14 | 11 | 1
CCCCCNC(=O)c1ccc2c(=O)n(CC3CCCO3)c(=O)[nH]c2c1 (centres undefined) | -6 | 1 | 773* | 5 | -12 | 0
Cc1csc(=O)n1CC(=O)OCC(=O)Nc1cc([N+](=O)[O-])ccc1Cl | -16 | -5 | 485* | -12 | -38 | 0
CN(Cc1ccccc1)C(=O)c1cccc(NC(=O)Cc2cccc(NC(=O)C3CCN(C(=O)c4ccccc4)CC3)c2)c1 | -1 | . | . | . | . | .
Cc1c(NC(=O)c2ccc(N(C)S(C)(=O)=O)cc2)c(=O)n(-c2ccccc2)n1C | 12 | 0 | + | 7 | 7 | 1
CC(=O)N1CCc2cc(S(=O)(=O)NC(CC(C)C)C(=O)N3CCCC3)ccc21 (centres undefined) | -9 | -4 | 18 | -3 | -5 | .
CC1=NN(c2nc(-c3ccc(C)cc3)cs2)C(=O)C1N=Nc1ccc2ccccc2c1 (centres undefined) | -3 | 1 | 308 | 0 | -6 | .
Cc1ccc(N2C(=O)N(CC(=O)Nc3cccc(Cl)c3)C(=O)C2C)cc1 (centres undefined) | 7 | 13 | -16 | 31 | 7 | .
Cc1ccc(S(=O)(=O)n2nc(OC(=O)c3ccccc3C)cc2N)cc1 | 7 | 14 | 16 | 30 | 26 | .
N#Cc1ccc(Cl)cc1NC(=O)COC(=O)c1cccc(S(=O)(=O)N2CCOCC2)c1 | -4 | 9 | -12 | 12 | 1 | .
CCN(CC(=O)Nc1c(F)cccc1F)C(=O)c1ccc(OCC(=O)N2CCOCC2)c(OC)c1 | -34 | . | . | . | . | .
CN(C)C(CNC(=O)CNC(=O)c1ccc(Br)cc1)c1ccccc1 (centres undefined) | . | 3 | 599* | 11 | -1 | 0
COc1cc(OC)cc(C(=O)O/N=C(\N)c2ccccn2)c1 | . | 3 | 331 | 23 | 1 | .
CC(C)c1cc(N2CCOCC2)n2ncc(-c3ccccc3)c2n1 | -4 | 23 | 489* | 22 | -4 | 0

Source: PubChem
